ALR inh: human ALR oxidase inhibition via reduced H2O2; hit rate 3.8% among 290,000; purified ALR, DTT oxidation, H2O2 HRP-luminol luminescence; P55789; inhibition, % (no concentration beside the values); AID 485317;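 active = mean replicate inhibition above about 79%, with every replicate also reaching it, limit read from the data; inconclusive = only one of the two criteria met; inactive = mean below limit and not every replicate reaching it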
PglD inh: inhibitors of Campylobacter jejuni PglD acetyltransferase; purified PglD enzyme, DTNB colorimetric CoA detection; inhibition, % at 12.5 µM; hit rate 0.098% among 360,000; AID 602405; in the data active = inhibition above about 16%, passing the limit was not always enough; inconclusive = no clear call, values can overlap the other calls
PDI inh: inhibitors of human protein disulfide isomerase; P07237; PDI insulin aggregation turbidity, A650, 90 min; inhibition, % at 10 µM; hit rate 0.052% among 350,000;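 active = mean inhibition across replicates of 30% or more, whatever share of single replicates reach that level; inconclusive = mean inhibition below 30% while every single replicate reaches 30%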
ARNT TACC3 PPI: disrupts binding between human ARNT and TACC3; AlphaScreen His-ARNT PAS-B/GST-TACC3 binding, luminescence; TACC3 fragment carries E629A point mutation; hit rate 0.66% among 390,000; Q9Y6A5; inhibition, % at 9.99 µM;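 active = mean inhibition of replicates at least 50% and at least half of replicates each reaching 50%; inconclusive = half or more replicates reach 50% but mean below 50%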
ERp5 block: ERp5 (human) disulfide isomerase inhibition | Q15084 | ERp5 insulin aggregation, absorbance 650 nm, 90 min | inhibition, % at 9.99 µM | hit rate 0.05% among 350,000 | AID 651711;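 active = mean replicate inhibition above about 25%, with every replicate also reaching it, limit read from the data, passing the limit was not always enough; inconclusive = only one of those two criteria met; inactive = neither criterion met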
NRP1-CendR mod: NRP-1/CendR interaction modulation; inhibition, % at 25 µM; hit rate 0.85% among 360,000; FAM-RPARPAR peptide binding to NRP-1, fluorescence polarization; O14786; AID 602438;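 active = inhibition or corrected inhibition above about 18%, plus a signal ratio from 0.5 to 1.5, limit read from the data, passing the limit was not always enough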
Target sequence (O14786 whole entry, looked up): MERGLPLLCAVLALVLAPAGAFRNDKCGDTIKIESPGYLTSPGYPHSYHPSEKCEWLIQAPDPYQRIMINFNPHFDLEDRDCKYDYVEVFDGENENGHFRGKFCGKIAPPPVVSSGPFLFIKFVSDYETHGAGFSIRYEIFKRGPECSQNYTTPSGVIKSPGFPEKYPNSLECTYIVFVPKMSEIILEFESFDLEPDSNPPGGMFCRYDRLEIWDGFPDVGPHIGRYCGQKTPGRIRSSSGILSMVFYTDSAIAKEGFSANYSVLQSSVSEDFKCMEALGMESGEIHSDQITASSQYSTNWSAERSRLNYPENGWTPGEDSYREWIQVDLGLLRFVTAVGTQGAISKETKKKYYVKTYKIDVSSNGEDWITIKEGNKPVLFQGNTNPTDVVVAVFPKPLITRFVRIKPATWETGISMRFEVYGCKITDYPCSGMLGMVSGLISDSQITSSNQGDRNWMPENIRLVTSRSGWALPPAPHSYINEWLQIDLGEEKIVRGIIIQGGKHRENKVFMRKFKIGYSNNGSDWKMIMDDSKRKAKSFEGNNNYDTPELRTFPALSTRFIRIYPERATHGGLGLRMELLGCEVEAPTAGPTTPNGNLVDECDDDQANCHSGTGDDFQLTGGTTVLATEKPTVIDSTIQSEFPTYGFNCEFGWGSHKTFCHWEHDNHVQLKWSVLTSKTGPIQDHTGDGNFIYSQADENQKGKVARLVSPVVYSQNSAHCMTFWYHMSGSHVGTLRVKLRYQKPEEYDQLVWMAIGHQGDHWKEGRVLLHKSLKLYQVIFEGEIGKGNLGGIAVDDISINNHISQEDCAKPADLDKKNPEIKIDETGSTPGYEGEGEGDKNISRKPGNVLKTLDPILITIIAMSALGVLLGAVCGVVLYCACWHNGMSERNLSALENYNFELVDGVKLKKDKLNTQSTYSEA
Hits are given with their value; . = inactive; ? = inconclusive; / = no result shown. Only a selection was taken, and hits are over-represented in it overall.

SMILES	ALR inh	PglD inh	PDI inh	ARNT TACC3 PPI	ERp5 block	NRP1-CendR mod
CC1(c2nnc(-c3ccc(F)cc3)o2)CC(c2ccncc2)=NO1 (centres undefined)	.	/	/	/	/	/
COc1ccc(CN(C)C[C@H]2OCCCC[C@@H](C)Oc3ccc(N(C)C)cc3C(=O)N([C@H](C)CO)C[C@@H]2C)cc1	/	.	/	.	.	/
O=C(O)Cn1cc(C(=S)N2CCCCC2)c2ccccc21	90.7	/	.	.	.	.
CCC(=O)N[C@@H]1CC[C@H](CC(=O)NCc2ccc(OC)cc2)O[C@H]1CO	/	.	/	.	.	/
CSc1nc(N(C)CCO)c2sc3nc(-c4ccco4)c4c(c3c2n1)CCC4	98	.	.	.	/	.
CCN(CC)CCC(c1ccc(N(C)C)cc1)c1c(OC)cc(OC)c2ccc(=O)oc12 (centres undefined)	99	.	.	.	/	.
COc1cccc(NC(=O)N(C)C[C@@H]2Oc3cc(/C=C/c4ccccc4)ccc3S(=O)(=O)N([C@@H](C)CO)C[C@H]2C)c1	/	.	/	.	.	/
Cn1ccnc1SCC(=O)c1c[nH]c2ccccc12	96	.	.	.	.	.
CCN1CCN(c2ccc(N=Cc3ccccc3O)cc2)CC1	98	/	.	/	.	.
CN1CCN(C(=S)c2ccc(N(C)C)cc2)CC1	99	.	.	.	.	.
CC(C)CC#Cc1cnc2c(c1)C(=O)N([C@H](C)CO)C[C@H](C)[C@H](CN(C)Cc1ccccc1)O2	/	/	/	/	.	/
C[C@H](CO)N1C[C@H](C)[C@@H](CN(C)S(=O)(=O)c2ccc(Cl)cc2)Oc2ccc(NC(=O)c3ccncc3)cc2CC1=O	/	.	/	.	.	/
O=C(Nc1sc2c(c1CN1CCOCC1)CCC2)c1ccc(F)cc1	.	.	.	.	.	.
CNC[C@@H]1Oc2c(NC(=O)c3cnccn3)cccc2C(=O)N([C@H](C)CO)C[C@@H]1C	/	.	/	.	.	/
COc1ccc(N2CCN(C(=O)CCNC(=O)c3ccc(C(C)(C)C)cc3)CC2)cc1	86.4	/	.	.	.	.
C[C@@H]1CN([C@@H](C)CO)C(=O)c2c(c3ccccc3n2C)-c2ccccc2CO[C@@H]1CN(C)C(=O)NC1CCCCC1	/	.	/	.	.	/
CC(C)CC(NC(=O)c1ccccc1)C(=O)OCC(=O)Nc1ccc(Br)cn1 (centres undefined)	99	.	.	.	/	.
COc1ccc(CNC(=O)c2cccnc2Sc2ccc(C)c(C)c2)cc1	/	.	.	/	/	.
CCCOc1ccc(C(=O)NNC(=S)NC(=O)c2cccs2)cc1	96.8	.	.	.	.	.
COc1cccc(OC)c1C(=O)Nc1ccccc1N1CCCCC1	.	.	.	.	.	.
O=C(NNC(=S)Nc1ccccc1)c1cccs1	.	.	.	.	/	.
CC1CN(C(=O)COC(=O)c2ccc(Cl)nc2)CC(C)O1 (centres undefined)	91	/	.	.	.	.
CC(C)NC(=O)N(C)C[C@@H]1Oc2ncc(C#CCc3ccccc3)cc2C(=O)N([C@@H](C)CO)C[C@@H]1C	/	.	/	/	.	/
Nc1nc(-c2cccs2)cs1	.	.	.	.	/	.
C[C@H](CO)N1C[C@H](C)[C@@H](CN(C)S(=O)(=O)c2ccc(Cl)cc2)Oc2ccc(NC(=O)Cc3cn(C)c4ccccc34)cc2C1=O	/	.	/	.	.	/
SMILES	ALR inh	PglD inh	PDI inh	ARNT TACC3 PPI	ERp5 block	NRP1-CendR mod
COCC#Cc1ccc2c(c1)O[C@@H](CN(C)CC1CCOCC1)[C@H](C)CN([C@H](C)CO)S2(=O)=O	/	.	/	.	.	/
CCC(=O)Nc1ccc(NC(=O)c2c(C)nc3ccccn23)cc1	.	.	.	.	/	.
O=C(/C=C/c1cccc([N+](=O)[O-])c1)OCC(=O)N1CCN(C(=O)c2ccco2)CC1	.	.	.	.	.	.
COC(=O)c1ccc(NC(=S)NNC(=O)c2ccccc2)cc1	92	/	.	.	.	.
CNC[C@@H]1OCCCC[C@@H](C)Oc2ccc(NC(=O)c3ccncc3)cc2C(=O)N([C@H](C)CO)C[C@@H]1C	/	.	/	.	.	/
CN(C)c1ccc(NC(=O)CSc2nc3ccccc3c(=O)n2CC2CCCO2)cc1 (centres undefined)	87	.	.	.	.	.
Cc1ccc(S(=O)(=O)c2cc(Nc3ccccc3)ccc2O)cc1	100	.	.	.	.	.
Cc1nc2ccccn2c1C(=O)NNC(=S)Nc1ccc(Cl)cc1	87	.	.	.	/	.
c1ccc(-c2noc(CN3CCN(C(c4ccccc4)c4ccccc4)CC3)n2)cc1	.	.	.	.	/	.
Cc1ccc(S(=O)(=O)N2C[C@H](O)COC[C@H]3O[C@@H](CC(=O)N4CCc5ccccc5C4)CC[C@@H]32)cc1	/	.	/	.	.	/
O=C(NCC(c1cccnc1)N1CCN(c2ccccc2)CC1)c1ccc2c(c1)OCO2 (centres undefined)	99.0	.	.	.	/	.
CCOc1ccc(N=Nc2c(N)[nH][nH]c2=O)cc1	98.6	/	.	.	.	.
CCC(/C=N/NC(=O)C(N)=O)CC	98	.	.	.	.	.
Cc1c(N/N=C(\C#N)C(=O)c2ccc(Cl)cc2)c(=O)n(-c2ccccc2)n1C	/	/	.	59.7	/	.
COCCCNC(=S)N1CCN(Cc2ccc3c(c2)OCO3)CC1	.	/	.	.	.	21.1
O=C(Nc1ccc(-c2n[nH]c(=S)o2)cc1)c1ccccc1Br	86.3	.	.	.	.	.
CN1c2ccc(-c3ccccc3F)cc2[C@@H]2[C@@H](CCN2C(=O)NC2CCCCC2)[C@@H]1CO	/	/	/	/	.	/
O=C(CSC(=S)N1CCOCC1)c1cc2ccccc2oc1=O	96.1	.	.	47.9	/	.
O=C1NCCCC1C(=O)N/N=C/c1cc([N+](=O)[O-])ccc1O (centres undefined)	.	.	.	69.7	.	.
Oc1c(Cl)cc(Cl)cc1C=Nc1ccccc1N1CCCC1	98	/	/	/	/	/
C[C@@H]1CN([C@@H](C)CO)C(=O)c2cccc(NC(=O)Nc3cccc4ccccc34)c2O[C@H]1CN(C)S(=O)(=O)c1ccc(Cl)cc1	/	.	/	.	.	/
CCNC(=O)Nc1ccc2c(c1)C(=O)N(C)[C@H]1CC[C@H](CC(=O)NCCN3CCCC3)O[C@@H]1CO2	/	.	/	.	/	/
CC(NC(=O)c1ccco1)C(c1cccs1)N1CCN(c2ccc(F)cc2)CC1 (centres undefined)	99	/	.	.	.	.
COc1cc(/C=N/NC(=O)NC2CCCCC2)cc(OC)c1O	99	.	.	.	.	.
C[C@H]1CN([C@@H](C)CO)C(=O)c2cc(-c3ccc(C(=O)N(C)C)cc3)cnc2O[C@@H]1CN(C)C(=O)c1ccncc1	/	.	/	.	.	/
COc1ccccc1CNC(=O)Cc1ccc(C)cc1	.	/	.	.	.	43
c1ccn2cc(CSc3nnc4ccccn34)nc2c1	.	/	.	.	.	.
O=S(=O)(c1ccc(Cl)cc1)N1CCN(Cc2ccc(O)c3ncccc23)CC1	.	/	.	.	.	.
CC(=O)Nc1ccc(S(=O)(=O)Nc2nc3ccccc3nc2Nc2ccccc2)cc1	/	/	.	.	.	.
